In the supplement of paper PMC6609913 one finds normalised cell viability data, which are given here for 31 compounds.

In the experiment the test system is V-C8 + BRCA2 (BRCA2-proficient hamster cells). Description: normalised cell viability (fraction of plate median); higher = more viable cells (less toxic). The settings on record: 5 µM. Put shortly: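 Hamster V-C8 cells with and without restored BRCA2 were exposed in 96-well plates to library drugs at 5 μM for 3 days (screen 1) or 6 days (screen 2). Cell viability was scored by resazurin assay, then median-plate normalised, averaging triplicate wells.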

SMILES strings stand for the structures. Where a name gives a salt, the structure may show the parent alone. ± gives the standard deviation of the averaged measurements. Whole data set: some 1,300 compounds, median “normalised cell viability” near 1, cut for the lowest 2% near 0.15. The sample as a whole holds a higher share of the lowest values than the screen did.

`CCCCC(CC)CNC(=N)NC(=N)NCCCCCCNC(=N)NC(=N)NCC(CC)CCCC` (configuration not stated) [Alexidine dihydrochloride]: the normalised cell viability is 0.143 ± 0.002 (treatment time: 3 days) and 0.149 ± 0.011 (treatment time: 6 days).
In the case of `Cc1ccc(O)c([C@H](CCN(C(C)C)C(C)C)c2ccccc2)c1` [Tolterodine tartrate], the normalised cell viability reads like this: (treatment time: 3 days) 1.05 ± 0.062; (treatment time: 6 days) 0.965 ± 0.053.
As for `CCC1(c2ccccc2)C(=O)NCNC1=O` [Primidone], the normalised cell viability reads like this: (treatment time: 3 days) 0.947 ± 0.13; (treatment time: 6 days) 0.951 ± 0.1.
With `N=C(N)N/N=C/c1c(Cl)cccc1Cl` [Guanabenz acetate], the normalised cell viability amounted to 1.1 ± 0.022 (treatment time: 3 days) and 1.01 ± 0.082 (treatment time: 6 days).
Taken in the same sequence, the figures for `Cc1ccc(Cl)c(Nc2ccccc2C(=O)O)c1Cl` [Meclofenamic acid sodium salt monohydrate] were 1.02 ± 0.068 and 1.08 ± 0.084.
As to `Cc1cccc(N(C)C(=S)Oc2ccc3ccccc3c2)c1` [Tolnaftate], the normalised cell viability reads like this: (treatment time: 3 days) 1.02 ± 0.027; (treatment time: 6 days) 1.04 ± 0.044.
Taken in the same sequence, the figures for `CNC(=C[N+](=O)[O-])NCCSCc1csc(CN(C)C)n1` [Nizatidine] were 1 ± 0.012 and 1.05 ± 0.042.
Turning to `O=C1[C@H](CC[C@H](O)c2ccc(F)cc2)[C@@H](c2ccc(O)cc2)N1c1ccc(F)cc1` [Ezetimibe], the normalised cell viability is, setting by setting: (treatment time: 3 days) 1.03 ± 0.04; (treatment time: 6 days) 1.08 ± 0.054.
For the compound `CC(C)Cn1cnc2c(N)nc3ccccc3c21` [Imiquimod], the normalised cell viability reads like this: (treatment time: 3 days) 1.02 ± 0.042; (treatment time: 6 days) 1.019 ± 0.0077.
`N#Cc1ccc(C2CCCc3cncn32)cc1` (configuration not stated) [Fadrozole hydrochloride]: the normalised cell viability reads like this: (treatment time: 3 days) 0.955 ± 0.11; (treatment time: 6 days) 0.949 ± 0.078.
In the same order, the values of `OC(CCN1CCCC1)(c1ccccc1)C1CCCCC1` (configuration not stated) [Procyclidine hydrochloride] are 0.981 ± 0.047 and 0.987 ± 0.012.
In the case of `OC[C@H]1O[C@@H](Oc2ccc(O)cc2)[C@H](O)[C@@H](O)[C@@H]1O` [Arbutin], the normalised cell viability by setting is: (treatment time: 3 days) 1.02 ± 0.05; (treatment time: 6 days) 0.979 ± 0.024.
As for `CCOC(=O)OC(C)OC1=C(C(=O)Nc2ccccn2)N(C)S(=O)(=O)c2ccccc21` (configuration not stated) [Ampiroxicam], the normalised cell viability worked out at 1 ± 0.034 (treatment time: 3 days) and 0.994 ± 0.079 (treatment time: 6 days).
In the case of `CN(Cc1ccc(C(C)(C)C)cc1)Cc1cccc2ccccc12` [Butenafine Hydrochloride], the normalised cell viability reads like this: (treatment time: 3 days) 1.06 ± 0.05; (treatment time: 6 days) 0.982 ± 0.048.
Taken in the same sequence, the figures for `Nc1c2c(nc3ccccc13)CCCC2` [Tacrine hydrochloride] were 0.905 ± 0.038 and 1.09 ± 0.014.
Taken in the same sequence, the figures for `CC/C(=C(\c1ccccc1)c1ccc(OCCN(C)C)cc1)c1ccccc1` [Tamoxifen citrate] were 0.878 ± 0.054 and 0.88 ± 0.021.
Taken in the same sequence, the figures for `C[C@@]1(O)CCOC(=O)C1` [Mevalonic-D, L acid lactone] were 1.09 ± 0.038 and 1.06 ± 0.054.
In the case of `CC(=O)OCC(=O)[C@@]12OC(C)(C)O[C@@H]1C[C@H]1[C@@H]3C[C@H](F)C4=CC(=O)C=C[C@]4(C)[C@@]3(F)[C@@H](O)C[C@@]12C` [Fluocinonide], the normalised cell viability runs as follows: (treatment time: 3 days) 1.04 ± 0.017; (treatment time: 6 days) 1.06 ± 0.04.
Take `Nc1c2ccccc2nc2ccccc12` [Aminacrine]: the normalised cell viability (treatment time: 3 days) was 0.139 ± 0.0043 and the normalised cell viability (treatment time: 6 days) came out at 0.156 ± 0.024.
Taken in the same sequence, the figures for `CCCN[C@H]1CCc2nc(N)sc2C1` [Pramipexole] were 0.9625 ± 0.0076 and 0.987 ± 0.022.
As for `OCC(O)CN1CCN(c2ccccc2)CC1` (racemic) [Dropropizine (R,S)], the normalised cell viability was 1.07 ± 0.041 (treatment time: 3 days) and 0.9583 ± 0.0092 (treatment time: 6 days).
For the compound `CN1CCC(OC(c2ccccc2)c2ccccc2)CC1` [Diphenylpyraline hydrochloride], the normalised cell viability is, setting by setting: (treatment time: 3 days) 0.976 ± 0.11; (treatment time: 6 days) 1.04 ± 0.037.
With `CCN(CC)C(=O)C1(c2ccccc2)CC1CN` (configuration not stated) [Milnacipran hydrochloride], the normalised cell viability is, setting by setting: (treatment time: 3 days) 0.956 ± 0.095; (treatment time: 6 days) 0.937 ± 0.048.
Turning to `COC(=O)Nc1nc2cc([S+]([O-])c3ccccc3)ccc2[nH]1` (configuration not stated) [Oxfendazol], the normalised cell viability reads like this: (treatment time: 3 days) 0.74 ± 0.055; (treatment time: 6 days) 0.827 ± 0.05.
In the case of `N[C@H]1CONC1=O` [(S)-(-)-Cycloserine], the normalised cell viability came out at 1.04 ± 0.043 (treatment time: 3 days) and 0.917 ± 0.29 (treatment time: 6 days).
Consider `O=C(OCCOCCO)c1ccccc1Nc1cccc(C(F)(F)F)c1` [Etofenamate], for which the normalised cell viability came to 0.988 ± 0.045 (treatment time: 3 days) and 0.987 ± 0.061 (treatment time: 6 days).
`CC[C@H](c1ccc(O)cc1)[C@@H](CC)c1ccc(O)cc1` [Hexestrol]: the normalised cell viability is, setting by setting: (treatment time: 3 days) 0.9735 ± 0.0097; (treatment time: 6 days) 0.944 ± 0.19.
Turning to `Cc1onc(-c2c(F)cccc2Cl)c1C(=O)N[C@@H]1C(=O)N2[C@@H]1SC(C)(C)[C@@H]2C(=O)O` [Flucloxacillin sodium], the normalised cell viability is, setting by setting: (treatment time: 3 days) 1.02 ± 0.065; (treatment time: 6 days) 0.984 ± 0.016.
For `CC(C)(C)NCC(O)c1cc(O)cc(O)c1` (configuration not stated) [Terbutaline hemisulfate], the normalised cell viability runs as follows: (treatment time: 3 days) 0.45 ± 0.037; (treatment time: 6 days) 0.5206 ± 0.0045.
Turning to `CCc1cccc2c3c([nH]c12)C(CC)(CC(=O)O)OCC3` (configuration not stated) [Etodolac], the normalised cell viability is 0.922 ± 0.034 (treatment time: 3 days) and 1.04 ± 0.084 (treatment time: 6 days).
Turning to `CCN(CC)CCOc1ccc(C(=C(Cl)c2ccccc2)c2ccccc2)cc1` [Clomiphene citrate (Z,E)], the normalised cell viability by setting is: (treatment time: 3 days) 0.124 ± 0.0093; (treatment time: 6 days) 0.128 ± 0.013.
